Test [1] is described as follows: NCI Yeast Anticancer Drug Screen. Data for the rad50 strain (AID 155).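 Note: 0% = growth of vehicle-only cultures of the same strain.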 As to conditions: S. cerevisiae rad50 strain growth inhibition, stronger effect = higher value. In a few lines: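 Compounds were tested on a yeast strain with an engineered DNA damage repair alteration; the reported value is growth inhibition normalised to vehicle treatment.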
A short description of test [2]: NCI Yeast Anticancer Drug Screen. Data for the mec2-1 strain (AID 157). The following applies: S. cerevisiae mec2-1 strain, stronger effect = higher value. In a few lines:
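Using mec2-1 yeast: add compound, measure growth, express inhibition versus vehicle-treated cultures.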

Test [3] in a line: NCI Yeast Anticancer Drug Screen. Data for the sgs1 mgt1 strain (AID 161).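 Note: 0% = growth of cultures given vehicle only.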 As to conditions: S. cerevisiae sgs1 mgt1 strain, stronger effect = higher value. In outline: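 Yeast cells carrying a defined DNA-repair defect were exposed to test compounds. Growth inhibition was measured relative to vehicle-treated controls.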
Test [4] can be described thus: NCI Yeast Anticancer Drug Screen. Data for the cln2 rad14 strain (AID 165).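 Note: 0% = growth equal to vehicle treated cultures.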 The following applies: S. cerevisiae cln2 rad14 strain, stronger effect = higher value. In outline:
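Yeast strain cln2 rad14, bearing defects in cell cycle control and DNA repair, serves as the test system; values reflect growth inhibition compared with vehicle.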

Test [5] in a line: NCI Yeast Anticancer Drug Screen. Data for the bub3 strain (AID 167). The following applies: S. cerevisiae bub3 mutant strain, stronger effect = higher value. In outline:
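Growth of a checkpoint-deficient yeast mutant is measured after compound exposure. Values represent inhibition relative to vehicle.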

Test [6] in a line: NCI Yeast Anticancer Drug Screen. Data for the mlh1 rad18 strain (AID 175). As to conditions: S. cerevisiae mlh1 rad18 strain growth inhibition, stronger effect = higher value. In outline:
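Steps: expose repair-defective yeast to compound; measure growth; express inhibition against vehicle-treated controls.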

Setting [7] is: at 5.0 µM (retest, dose inferred, filed as 0.5).
Setting [8] is: at 50.0 µM (retest, dose inferred, filed as 5.0).

Molecules are shown by their SMILES. About 79,000 compounds went through this panel and 15% of them were active in at least one assay; those are over-represented in the sample as a whole. Unmarked numbers belong to inactive results. Calls of active or inactive are those of the source. Cut-off read from the data, not from the text of the source: active = growth inhibition above about 70%; inactive = the rest.

As for `C=CCc1cc(Cl)ccc1O`, the growth inhibition in test [1] (setting [7]) is 1%; in test [1] (setting [8]), 51%; in test [1] (at 50.0 µM) it was 37.6%; in test [2] (setting [7]), -2%; in test [2] (setting [8]) it was 27%; in test [2] (at 50.0 µM), 79% (active). Moreover, the growth inhibition in test [3] (setting [7]) was 1%; in test [3] (setting [8]), 40%; in test [3] (at 50.0 µM), 83.5% (active); in test [4] (setting [7]) it was 1%; in test [4] (setting [8]) it was 14%; in test [4] (at 50.0 µM), 61.2%. Moreover, the growth inhibition in test [5] (setting [7]) was 0%; in test [5] (setting [8]), 19%; in test [5] (at 50.0 µM), 38.7%; in test [6] (setting [7]) it was 1%; in test [6] (setting [8]), 51%; in test [6] (at 50.0 µM), 36.4%.

With `CCOC(=O)c1cc(NC(=O)c2cc(NC(=O)c3cc(NC(=O)c4c(-c5ccccc5)noc4C)cn3C)cn2C)cn1C`, the growth inhibition was 3% in test [1] (setting [7]); 56% in test [1] (setting [8]); 50.3% in test [1] (at 50.0 µM); -3% in test [2] (setting [7]); 54% in test [2] (setting [8]); 56.8% in test [2] (at 50.0 µM). The growth inhibition in test [3] (setting [7]) is 2%; in test [3] (setting [8]), 86% (active); in test [3] (at 50.0 µM), 59.1%; in test [4] (setting [7]) it was -5%; in test [4] (setting [8]), 29%; in test [4] (at 50.0 µM), 14.8%. Moreover, the growth inhibition in test [5] (setting [7]) was -4%; in test [5] (setting [8]) it was 46%; in test [5] (at 50.0 µM) it was 36.1%; in test [6] (setting [7]) it was 0%; in test [6] (setting [8]) it was 67%; in test [6] (at 50.0 µM), 51.3%.

In the case of `O=C1CSC(=S)N1Cc1ccncc1`, the growth inhibition in test [1] (setting [7]) is 2%; in test [1] (setting [8]), 38%; in test [1] (at 50.0 µM), 39.1%; in test [2] (setting [7]) it was -14%; in test [2] (setting [8]) it was 37%; in test [2] (at 50.0 µM) it was 40.9%. The growth inhibition is -8% in test [3] (setting [7]); 25% in test [3] (setting [8]); 57.5% in test [3] (at 50.0 µM); 24% in test [4] (setting [7]); 31% in test [4] (setting [8]); 18.6% in test [4] (at 50.0 µM). For the same compound, the growth inhibition in test [5] (setting [7]) is 12%; in test [5] (setting [8]) it was 29%; in test [5] (at 50.0 µM), 65.5%; in test [6] (setting [7]), -16%; in test [6] (setting [8]) it was 71% (active); in test [6] (at 50.0 µM), 39.3%.

For `O=c1c2c(F)c(F)c(F)c(F)c2sc2nccn12`, the growth inhibition was 15% in test [1] (setting [7]); 100% (active) in test [1] (setting [8]); 89% (active) in test [1] (at 50.0 µM); 40% in test [2] (setting [7]); 100% (active) in test [2] (setting [8]); 91.2% (active) in test [2] (at 50.0 µM). Besides, the growth inhibition in test [3] (setting [7]) is 2%; in test [3] (setting [8]), 99% (active); in test [3] (at 50.0 µM), 84.8% (active); in test [4] (setting [7]), 5%; in test [4] (setting [8]), 99% (active); in test [4] (at 50.0 µM) it was 90.2% (active). The growth inhibition in test [5] (setting [7]) is 27%; in test [5] (setting [8]) it was 100% (active); in test [5] (at 50.0 µM), 89.5% (active); in test [6] (setting [7]), 46%; in test [6] (setting [8]), 99% (active); in test [6] (at 50.0 µM), 86.8% (active).

With `Cc1nc2c(cnn2C)cc1CCc1ccccc1`, the growth inhibition was 2% in test [1] (setting [7]); 16% in test [1] (setting [8]); 14.7% in test [1] (at 50.0 µM); 3% in test [2] (setting [7]); 35% in test [2] (setting [8]); 3.9% in test [2] (at 50.0 µM). For the same compound, the growth inhibition is 5% in test [3] (setting [7]); 53% in test [3] (setting [8]); 19.6% in test [3] (at 50.0 µM); 12% in test [4] (setting [7]); 50% in test [4] (setting [8]); 25.1% in test [4] (at 50.0 µM). For the same compound, the growth inhibition in test [5] (setting [7]) is 23%; in test [5] (setting [8]), 78% (active); in test [5] (at 50.0 µM), 76.1% (active); in test [6] (setting [7]), 8%; in test [6] (setting [8]), 39%; in test [6] (at 50.0 µM), 23.6%.

For `CC(NNC(=S)N1CCCC1)c1cc2ccccc2cn1` (stereo not drawn), the growth inhibition was 30% in test [1] (setting [7]); 99% (active) in test [1] (setting [8]); 89.2% (active) in test [1] (at 50.0 µM); 38% in test [2] (setting [7]); 99% (active) in test [2] (setting [8]); 90.8% (active) in test [2] (at 50.0 µM). The growth inhibition in test [3] (setting [7]) is 62%; in test [3] (setting [8]) it was 98% (active); in test [3] (at 50.0 µM) it was 90.8% (active); in test [4] (setting [7]), 66%; in test [4] (setting [8]), 96% (active); in test [4] (at 50.0 µM), 90.3% (active). The growth inhibition is 64% in test [5] (setting [7]); 98% (active) in test [5] (setting [8]); 88.2% (active) in test [5] (at 50.0 µM); 34% in test [6] (setting [7]); 98% (active) in test [6] (setting [8]); 92.2% (active) in test [6] (at 50.0 µM).
